Measurements published in the supplement of paper PMC8728848.
The full list was thinned out, with the strongest signals kept by preference.

Key:
Experiment in all cases: glycan array binding signal (z-score within array); higher = stronger binding
Conditions in all cases: glycan notation: IUPAC condensed, linker removed
[1] = target: Fuc(a1-2)Gal(b1-3)GalNAc(a1-3)[Fuc(a1-2)]Gal(b1-4)Glc
How it was run: (§1)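 Glycan array binding is given as a within-array Z-score, which can be read as non-binding when negative. The arrays, 3228 of them, came from the Consortium for Functional Glycomics database and were retained only where the protein sequence was available. Z-scores were averaged across arrays of the same protein sequence at different concentrations or buffers and across linkers.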

[2] = target: Fuc(a1-2)Gal(b1-3)GlcNAc(b1-3)Gal(b1-4)Glc
How it was run: as §1

[3] = target: Fuc(a1-2)Gal(b1-4)Glc6S
How it was run: as §1

[4] = target: Fuc(a1-2)[Gal(a1-3)]Gal(b1-4)[Fuc(a1-3)]GlcNAc
How it was run: as §1

[5] = target: Fuc(a1-2)[GalNAc(a1-3)]Gal
How it was run: as §1

[6] = target: Fuc(a1-2)[GalNAc(a1-3)]Gal(b1-4)GlcNAc(b1-3)Gal(b1-4)GlcNAc(b1-3)Gal(b1-4)GlcNAc
How it was run: as §1

[7] = target: Fuc(a1-3)[Gal(b1-4)]GlcNAc(b1-3)GalNAc
How it was run: as §1

[8] = target: Fuc(a1-3)[Gal3S(b1-4)]GlcNAc
How it was run: as §1

[9] = target: Gal(b1-3)GalNAc(a1-3)[Fuc(a1-2)]Gal(b1-4)Glc
How it was run: as §1

[10] = target: Gal(b1-3)GlcNAc(b1-6)Gal(b1-4)GlcNAc
How it was run: as §1

[11] = target: Gal(b1-4)GlcNAc
How it was run: as §1

[12] = target: Gal(b1-4)GlcNAc(b1-2)Man(a1-3)[Gal(b1-4)GlcNAc(b1-2)Man(a1-6)]Man(b1-4)GlcNAc(b1-4)GlcNAc
How it was run: as §1

[13] = target: Gal(b1-4)GlcNAc(b1-3)Gal(b1-3)GlcNAc
How it was run: as §1

[14] = target: Gal(b1-4)GlcNAc(b1-3)Gal(b1-4)[Fuc(a1-3)]GlcNAc(b1-3)Gal(b1-4)[Fuc(a1-3)]GlcNAc
How it was run: as §1

[15] = target: Gal6S(b1-4)GlcNAc6S
How it was run: as §1

[16] = target: GalNAc(b1-3)Gal
How it was run: as §1

[17] = target: Glc(a1-4)Glc
How it was run: as §1

[18] = target: GlcA(b1-3)GlcNAc
How it was run: as §1

[19] = target: GlcNAc(b1-2)Man(a1-3)[GlcNAc(b1-2)Man(a1-6)]Man(b1-4)GlcNAc(b1-4)GlcNAc
How it was run: as §1

[20] = target: GlcNAc(b1-2)[GlcNAc(b1-4)]Man(a1-3)[GlcNAc(b1-2)Man(a1-6)]Man(b1-4)GlcNAc(b1-4)GlcNAc
How it was run: as §1

[21] = target: GlcNAc(b1-3)[GlcNAc(b1-4)][GlcNAc(b1-6)]GlcNAc
How it was run: as §1

[22] = target: GlcNAc(b1-3)[GlcNAc(b1-6)]Gal(b1-4)GlcNAc
How it was run: as §1

[23] = target: GlcNAc(b1-4)[GlcNAc(b1-6)]GalNAc
How it was run: as §1

[24] = target: Neu5Ac(a2-3)Gal(b1-3)GalNAc6S
How it was run: as §1

[25] = target: Neu5Ac(a2-3)Gal(b1-3)GlcNAc6S
How it was run: as §1

[26] = target: Neu5Ac(a2-3)Gal(b1-3)[Fuc(a1-4)]GlcNAc(b1-3)Gal(b1-3)[Fuc(a1-4)]GlcNAc
How it was run: as §1

[27] = target: Neu5Ac(a2-3)Gal(b1-3)[Neu5Ac(a2-6)]GalNAc
How it was run: as §1

[28] = target: Neu5Ac(a2-3)Gal(b1-4)GlcNAc(b1-3)Gal(b1-4)[Fuc(a1-3)]GlcNAc
How it was run: as §1

[29] = target: Neu5Ac(a2-6)Gal(b1-4)Glc
How it was run: as §1

[30] = target: Neu5Ac(a2-6)GlcNAc(b1-4)GlcNAc
How it was run: as §1

B1: SSL (Salmo salar) (protein)
chain: TGAKGAEEGVVPAETRNQCPTGWFQFGSRCFMFVETARSWPLAERHCVSLGANLASVHSSADDQFLQAIAGCKTGAFSTTWIGGFDAVQDRLWFWSDGSEFDYQNWAKGEPNNSGGREPCIVINWGDEYRWNDIKCGNSFPSVCSKRICEIQKN
[1]
  glycan array binding signal (z-score): -0.152
[2]
  glycan array binding signal (z-score): -0.096
[3]
  glycan array binding signal (z-score): -0.137
[4]
  glycan array binding signal (z-score): -0.154
[5]
  glycan array binding signal (z-score): -0.165
[6]
  glycan array binding signal (z-score): -0.178
[7]
  glycan array binding signal (z-score): -0.124
[8]
  glycan array binding signal (z-score): -0.17
[9]
  glycan array binding signal (z-score): -0.165
[10]
  glycan array binding signal (z-score): -0.163
[11]
  glycan array binding signal (z-score): -0.154
[12]
  glycan array binding signal (z-score): -0.167
[13]
  glycan array binding signal (z-score): -0.174
[14]
  glycan array binding signal (z-score): -0.175
[15]
  glycan array binding signal (z-score): -0.162
[16]
  glycan array binding signal (z-score): -0.143
[17]
  glycan array binding signal (z-score): 2.63
[18]
  glycan array binding signal (z-score): 4.35
[19]
  glycan array binding signal (z-score): 3.12
[20]
  glycan array binding signal (z-score): 6.65
[21]
  glycan array binding signal (z-score): 11.7
[22]
  glycan array binding signal (z-score): 6.68
[23]
  glycan array binding signal (z-score): 8.49
[24]
  glycan array binding signal (z-score): -0.18
[25]
  glycan array binding signal (z-score): -0.167
[26]
  glycan array binding signal (z-score): -0.086
[27]
  glycan array binding signal (z-score): -0.153
[28]
  glycan array binding signal (z-score): -0.179
[29]
  glycan array binding signal (z-score): -0.158
[30]
  glycan array binding signal (z-score): 0.202
